Source: PubChem BioAssay
Chlamy TAG: inducers of TAG accumulation in Chlamydomonas, primary screen, qHTS, Chlamydomonas reinhardtii; Nile Red fluorescence, 72 h; calls only at 10 µM (by protocol); actives 0.84% (n = 44,000); AID 1159537, 2015; call rule not given here;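 further: hits raise Nile Red signal meaning more stored TAG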
Numbers without * were called inactive; i = inactive; + = active, no number. Many of the other results were omitted from the sample, so hits are more common in it than they were.

SMILES | Chlamy TAG
COc1ccc(Cc2noc(-c3ccc(Cl)cc3)n2)cc1 | i
O=C(c1ccc(F)cc1)N1CCN(Cc2ccc([N+](=O)[O-])cc2)CC1 | i
COc1cc(OC)c(OC)cc1CN1CCN(c2cc(C)ccc2C)CC1 | i
Clc1ccc(CN2CCCCCCC2)cc1 | i
NS(=O)(=O)c1ccc(CNC(=O)c2cc(-c3ccc4c(c3)OCO4)nc3ccccc23)cc1 | i
NC(=O)c1cc(-c2ccccc2)sc1N | i
CNCC(=O)NC12CC3CC(CC(C3)C1)C2 | i
CCN(Cc1ccccc1)C(=O)C1CCNCC1 | i
CCOc1ccc(N(C(C)C(N)=O)S(C)(=O)=O)cc1 (stereo not given) | i
COc1ccccc1NC(=O)C(=O)NCCc1ccc(F)cc1 | i
Cc1cc(C(C)(C)C)ccc1OCCN1CCN(C)CC1 | +
c1ccc(CCN2CCN(c3ccccc3)CC2)cc1 | +
c1cc(CN2CCOCC2)cs1 | i
COc1cc2c(cc1OC)CN(Cc1ccc([N+](=O)[O-])cc1)CC2 | i
Cc1ccc(C(C)C)cc1OCCOCCN1CCOCC1 | +
Cc1cc(I)ccc1S(=O)(=O)NCCCN1CCOCC1 | +
Cc1cc(C(C)(C)C)ccc1OCCCN1CCN(C)CC1 | i
COc1ccc(NC(=O)c2ccc(C(=O)c3ccccc3)cc2)cc1 | i
COc1nnc(C)c2ccccc12 | i
O=C(CNC(=O)c1ccc(Cl)cc1Cl)c1ccccc1 | i
Cc1ccc2nc(NC(=O)NC3CCCCC3)sc2c1 | i
NC(=O)C1CCN(CC2CC3C=CC2C3)CC1 (stereo not given) | i
CC(C)(C)c1ccc(OCC(O)CN2CCN(CCO)CC2)cc1 (stereo not given) | +
CN1CCN(CCOCCOc2c(Cl)cc(Cl)cc2Cl)CC1 | i
Cc1cccc(C(C)C)c1NC(=O)Nc1ccc(Cl)cc1 | i
SMILES | Chlamy TAG
O=C(Nc1ccccc1C(=O)Nc1ccc([N+](=O)[O-])cc1)c1ccccc1 | i
O=C(Nc1ccccc1C(=O)N1CCCC1)c1ccc(F)cc1 | i
O=C(Nc1ncccn1)c1ccc([N+](=O)[O-])cc1 | i
COc1ccccc1N1CCN(C(=O)c2ccc([N+](=O)[O-])cc2)CC1 | i
CCC(C)c1ccccc1OCCCCN1CCCC1 (stereo not given) | +
O=C(C1=C(O)C(=O)N(c2ncccn2)C1c1ccccc1F)c1ccco1 (stereo not given) | i
O=S(=O)(c1ccc(F)cc1)N1CCCN(S(=O)(=O)c2ccc(F)cc2)CC1 | i
Nn1c(SCC(=O)NC23CC4CC(CC(C4)C2)C3)nnc1-c1ccc(Cl)cc1Cl | +
Cc1cc(=O)[nH]c(NCc2ccccc2)n1 | i
COc1ccc(CN2CCCN(C)CC2)c(OC)c1 | i
Cc1nc(Nc2nc3c(c(=O)[nH]2)CCCC3)nc2ccccc12 | i
OC(COc1ccc(Br)cc1)CN1CCOCC1 (stereo not given) | i
O=C(c1ccc2c(c1)OCO2)N1CCN(Cc2ccccc2)CC1 | i
c1cc(CN2CCCC2)ccn1 | i
CCN1CCN(C2CCC(C(C)(C)C)CC2)CC1 (stereo not given) | +
O=C(Nc1cccc2c1CCCC2)C(Cl)Cl | i
O=Cc1ccc(OCC(=O)O)c(Cl)c1 | i
Cc1c(C(=O)Nc2ccccc2C(=O)NCc2ccccc2)cccc1[N+](=O)[O-] | +
Fc1ccc(C2=CSC3=NCCN23)cc1 | i
O=[N+]([O-])c1cccc(CN2CCCCCC2)c1 | i
C1CCCN(C2CCN(C3CC4CCC3C4)CC2)CC1 (stereo not given) | i
CN1CCCN(Cc2ccc(-c3ccccc3[N+](=O)[O-])o2)CC1 | i
O=C(Nc1ccccc1O)c1ccc([N+](=O)[O-])cc1 | i
CN(Cc1ccccc1)Cc1ccco1 | i
CCN(CC)S(=O)(=O)c1ccc(NC(=O)COc2ccc(Br)cc2)cc1 | i
SMILES | Chlamy TAG
Brc1ccccc1OCCCCN1CCCCC1 | i
Cc1ccc(CN2CCC(C(=O)N3CCN(c4ccccc4F)CC3)CC2)o1 | +
CCN(CC)CCCOc1c(OC)cccc1OC | i
CCOc1ccc(C(=O)N2CCN(CC)CC2)cc1 | i
O=C(Nc1ccc(S(=O)(=O)N2CCCC2)cc1)c1ccccc1I | i
O=C(Nc1ccccc1)c1cc(S(=O)(=O)N2CCCCC2)ccc1Cl | i
Cc1cccc(N2CCN(C(=O)C(C)Oc3cccc(Cl)c3)CC2)c1C (stereo not given) | i
O=C(NC1CCN(Cc2ccccc2)CC1)c1sc2ccccc2c1Cl | i
C=CCc1cc(OC)ccc1OCCOCCn1ccnc1 | +
CCOc1ccc(C(=O)Nc2ccc(F)cc2F)cc1Br | i
COc1ccccc1N1CCN(C2CCN(Cc3cccc(C)c3)CC2)CC1 | +
COc1ccc(CNC2CCCC2)cc1C | i
O=[N+]([O-])c1ccc(-c2nnc(-c3ccccc3I)o2)cc1 | i
N#CC1=C(N)Oc2cc(N)ccc2C1c1ccc([N+](=O)[O-])cc1 (stereo not given) | i
CC1=C(Cl)c2ccc(Br)cc2S1(=O)=O | i
C=CCc1cc(OC)ccc1OCCOCCN1CCN(C)CC1 | i
C/C=C(\C)CN1CCN(c2ccc(C)cc2)CC1 | +
O=C(c1ccco1)N(Cc1ccccc1)Cc1ccccc1 | i
O=C(Nc1nc(SCc2ccccc2Cl)ns1)c1cccnc1 | i
O=C(Nc1cccnc1)c1ccc(S(=O)(=O)c2ccc(Cl)cc2)cc1 | +
COc1cc(C(=O)N2CCN(Cc3ccc(OC)c(OC)c3OC)CC2)cc(OC)c1OC | i
Fc1ccccc1OCCN1CCOCC1 | i
O=S(=O)(c1ccc(F)cc1)N1CCCC1 | i
O=C(Nc1ccccc1F)c1ccc(Br)cc1 | i
Fc1ccc(CSc2ncn[nH]2)cc1 | i
SMILES | Chlamy TAG
Cc1ccc(C(C)C)c(OCC(O)CNC(C)C)c1 (stereo not given) | i
Cc1nc2sc3c(c2c(=O)n1N=CN(C)C)CCC(C(C)(C)C)C3 (stereo not given) | i
O=[N+]([O-])c1ccccc1CN1CCN(CC2CC3C=CC2C3)CC1 (stereo not given) | +
CCCN1CCC(N2CCN(S(=O)(=O)c3ccc(F)cc3)CC2)CC1 | i
CCC1CCCCN1C(=O)c1cccc([N+](=O)[O-])c1C (stereo not given) | i
COc1ccc(CNC(=O)c2cccc([N+](=O)[O-])c2C)cc1 | i
O=c1c2ccccc2ncn1CCCOc1ccc(Cl)c(Cl)c1 | i
O=C(Nc1ccc2nc(-c3ccccn3)c(-c3ccccn3)nc2c1)N1CCCC1 | i
C/C=C(\C)CN(C)CCN(C)C | i
Cc1cc(Cl)c(OCCOCCn2ccnc2)c(Br)c1 | i
